Laboratory results from the supplement of paper PMC10849652.
Targets with a hit are over-represented here; the source holds about 7,900 in all. About 0.6% of all pairs of compound and target were hits. A number with no mark means an inactive call.

Legend:
Experiment in all cases: log2 fold change, soluble protein after heating vs DMSO (PISA); higher = thermal stabilisation; K562 cells, 10 uM, 30 min; active = over 0.2 and 3.5 SD of the protein, either way, in both replicates (recomputed)
[1] = compound: CC[C@@H]1C(=O)N(C)c2cnc(Nc3ccc(C(=O)NC4CCN(C)CC4)cc3OC)nc2N1C1CCCC1
How it was run: (§1)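 K562 cells at 2×10^6 cells/mL were given 10 μM compound for 30 min. Aliquots then went through 3 min of heating across 48°C-58°C, were pooled, and were extracted in PBS with 0.5% NP-40 at 4°C, and the supernatant after 21,000xg for 90 min was quantified by TMTpro 16plex LC-MS/MS with channel sums equalised. Thermal stability relative to control samples, from duplicates, is given as log2 fold change.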

volasertib = compound: CC[C@@H]1C(=O)N(C)c2cnc(Nc3ccc(C(=O)N[C@H]4CC[C@H](N5CCN(CC6CC6)CC5)CC4)cc3OC)nc2N1C(C)C [volasertib]
How it was run: as §1

[2] = compound: CC[C@H](C)N1C=C(C2=C(C=C(C=C21)C3=CN=C(C=C3)N4CCNCC4)C(=O)NCC5=C(C=C(NC5=O)C)C)C
How it was run: as §1

epoxomicin = compound: CC[C@H](C)[C@@H](C(=O)N[C@@H]([C@@H](C)O)C(=O)N[C@@H](CC(C)C)C(=O)[C@]1(CO1)C)NC(=O)[C@H]([C@@H](C)CC)N(C)C(=O)C [epoxomicin]
How it was run: as §1

[3] = compound: CCn1c(C(=O)N(C2CC2)C2CC2)cc2c3c(ncn3C)c(Nc3cc(C)n(C)n3)nc21
How it was run: as §1

[4] = compound: CCn1cc(-c2ccnc3[nH]c(-c4cccc(CN(C)C)c4)cc23)c(-c2ccc(NC(=O)N(C)C)cc2)n1
How it was run: as §1

[5] = compound: CN(C)CC(=O)Nc1ccc2[nH]c(=O)c3ccccc3c2c1
How it was run: as §1

rosiglitazone = compound: CN(CCOC1=CC=C(C=C1)C[C@H]2C(=O)NC(=O)S2)C3=CC=CC=N3 (racemic) [rosiglitazone]
How it was run: as §1

[6] = compound: CN1C2=C(C3=C1C(=O)N(N=C3)CC4=CC(=CC=C4)N)SC(=C2)S(=O)C
How it was run: as §1

[7] = compound: CN1CCC(CNc2ccc3ncc(-c4cccc(OC(F)(F)F)c4)n3n2)CC1
How it was run: as §1

saracatinib = compound: CN1CCN(CCOc2cc(OC3CCOCC3)c3c(Nc4c(Cl)ccc5c4OCO5)ncnc3c2)CC1 [saracatinib]
How it was run: as §1

sotrastaurin = compound: CN1CCN(c2nc(C3=C(c4c[nH]c5ccccc45)C(=O)NC3=O)c3ccccc3n2)CC1 [sotrastaurin]
How it was run: as §1

alvocidib = compound: CN1CC[C@H](c2c(O)cc(O)c3c(=O)cc(-c4ccccc4Cl)oc23)[C@H](O)C1 [alvocidib]
How it was run: as §1

Tubastatin A = compound: CN1CCc2c(c3ccccc3n2Cc2ccc(C(=O)NO)cc2)C1 [Tubastatin A]
How it was run: as §1

[8] = compound: CNC(=O)C1=CC=CC=C1NC2=NC(=NC=C2Cl)NC3=C(C=C(C=C3)N4CCOCC4)OC
How it was run: as §1

defactinib = compound: CNC(=O)c1ccc(Nc2ncc(C(F)(F)F)c(NCc3nccnc3N(C)S(C)(=O)=O)n2)cc1 [defactinib]
How it was run: as §1

rucaparib = compound: CNCc1ccc(-c2[nH]c3cc(F)cc4c3c2CCNC4=O)cc1 [rucaparib]
How it was run: as §1

[9] = compound: CNc1nc(-c2ccc3c(N)n[nH]c3c2)cc(N2C[C@@H](C(=O)NC3CCCCC3)CC[C@H]2C)n1
How it was run: as §1

encorafenib = compound: COC(=O)N[C@@H](C)CNc1nccc(-c2cn(C(C)C)nc2-c2cc(Cl)cc(NS(C)(=O)=O)c2F)n1 [encorafenib]
How it was run: as §1

[10] = compound: COC(=O)[C@H](CCSC)NC(=O)C1=C(C=C(C=C1)NC[C@H](CS)N)C2=CC=CC=C2
How it was run: as §1

Chain of UniProt P48426 (P48426 whole entry, looked up): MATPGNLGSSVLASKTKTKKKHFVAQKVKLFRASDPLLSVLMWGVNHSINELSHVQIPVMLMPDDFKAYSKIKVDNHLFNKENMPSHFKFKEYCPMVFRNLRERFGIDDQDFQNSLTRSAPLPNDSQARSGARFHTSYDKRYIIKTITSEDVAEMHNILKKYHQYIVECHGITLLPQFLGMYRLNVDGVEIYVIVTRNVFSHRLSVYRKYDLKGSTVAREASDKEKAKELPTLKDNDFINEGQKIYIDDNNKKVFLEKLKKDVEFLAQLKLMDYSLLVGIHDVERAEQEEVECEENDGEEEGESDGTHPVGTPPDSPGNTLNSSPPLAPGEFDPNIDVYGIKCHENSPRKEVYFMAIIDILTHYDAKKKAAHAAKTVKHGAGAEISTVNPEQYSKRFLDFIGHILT
Chain of UniProt Q16512 (Q16512 whole entry, looked up): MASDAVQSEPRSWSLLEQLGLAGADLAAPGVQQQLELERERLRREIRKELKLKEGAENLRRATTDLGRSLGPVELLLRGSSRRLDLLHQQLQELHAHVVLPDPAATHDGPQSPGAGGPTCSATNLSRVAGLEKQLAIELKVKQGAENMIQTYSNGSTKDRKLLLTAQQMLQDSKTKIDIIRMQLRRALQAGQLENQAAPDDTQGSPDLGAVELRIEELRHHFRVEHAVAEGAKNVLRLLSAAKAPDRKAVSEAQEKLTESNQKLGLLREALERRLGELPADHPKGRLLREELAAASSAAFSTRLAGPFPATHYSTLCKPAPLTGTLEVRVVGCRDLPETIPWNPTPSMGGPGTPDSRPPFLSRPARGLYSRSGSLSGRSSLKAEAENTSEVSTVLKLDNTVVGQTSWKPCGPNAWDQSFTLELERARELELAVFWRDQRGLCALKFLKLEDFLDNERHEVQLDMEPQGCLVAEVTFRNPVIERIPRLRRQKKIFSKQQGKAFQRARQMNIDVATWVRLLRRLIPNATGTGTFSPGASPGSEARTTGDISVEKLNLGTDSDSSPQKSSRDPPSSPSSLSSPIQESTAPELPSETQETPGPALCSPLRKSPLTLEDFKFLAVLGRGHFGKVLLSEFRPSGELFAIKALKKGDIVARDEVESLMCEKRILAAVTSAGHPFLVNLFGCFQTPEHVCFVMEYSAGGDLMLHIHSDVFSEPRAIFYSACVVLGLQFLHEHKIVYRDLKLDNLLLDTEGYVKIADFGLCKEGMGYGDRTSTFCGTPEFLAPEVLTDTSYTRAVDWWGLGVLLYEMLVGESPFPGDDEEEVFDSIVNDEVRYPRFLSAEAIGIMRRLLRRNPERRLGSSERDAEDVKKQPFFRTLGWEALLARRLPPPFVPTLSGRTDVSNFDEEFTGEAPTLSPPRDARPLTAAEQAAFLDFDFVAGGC
Chain of UniProt Q9UG56 (Q9UG56 whole entry, looked up): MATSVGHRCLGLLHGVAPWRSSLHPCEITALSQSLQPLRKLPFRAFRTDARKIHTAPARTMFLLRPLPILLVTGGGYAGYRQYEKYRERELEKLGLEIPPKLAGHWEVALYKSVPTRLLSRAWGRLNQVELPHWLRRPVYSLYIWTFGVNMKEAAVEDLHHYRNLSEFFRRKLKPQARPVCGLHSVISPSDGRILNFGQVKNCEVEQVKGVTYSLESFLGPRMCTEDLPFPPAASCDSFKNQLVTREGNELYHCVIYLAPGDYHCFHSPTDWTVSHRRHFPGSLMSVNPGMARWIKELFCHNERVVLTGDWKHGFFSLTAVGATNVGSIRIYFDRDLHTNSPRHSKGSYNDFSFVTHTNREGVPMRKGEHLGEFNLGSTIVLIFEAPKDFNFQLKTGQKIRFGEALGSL
Chain of UniProt O60925 (O60925 whole entry, looked up): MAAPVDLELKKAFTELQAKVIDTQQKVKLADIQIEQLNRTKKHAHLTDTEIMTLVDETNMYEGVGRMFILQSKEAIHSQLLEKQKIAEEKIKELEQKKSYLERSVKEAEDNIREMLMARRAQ
Chain of UniProt P49643 (P49643 whole entry, looked up): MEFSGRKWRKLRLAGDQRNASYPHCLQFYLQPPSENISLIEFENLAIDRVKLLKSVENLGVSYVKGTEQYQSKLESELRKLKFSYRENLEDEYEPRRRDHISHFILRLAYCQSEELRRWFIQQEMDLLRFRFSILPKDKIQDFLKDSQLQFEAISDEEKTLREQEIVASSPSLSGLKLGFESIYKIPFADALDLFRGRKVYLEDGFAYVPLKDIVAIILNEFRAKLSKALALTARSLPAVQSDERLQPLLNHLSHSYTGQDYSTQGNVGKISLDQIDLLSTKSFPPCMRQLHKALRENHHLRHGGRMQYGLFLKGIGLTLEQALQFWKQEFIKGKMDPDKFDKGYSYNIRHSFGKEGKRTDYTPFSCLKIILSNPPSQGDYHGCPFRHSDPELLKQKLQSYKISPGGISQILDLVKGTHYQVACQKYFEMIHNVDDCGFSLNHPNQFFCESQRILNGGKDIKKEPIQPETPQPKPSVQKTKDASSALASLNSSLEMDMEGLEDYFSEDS
Chain of UniProt Q86W56 (Q86W56 whole entry, looked up): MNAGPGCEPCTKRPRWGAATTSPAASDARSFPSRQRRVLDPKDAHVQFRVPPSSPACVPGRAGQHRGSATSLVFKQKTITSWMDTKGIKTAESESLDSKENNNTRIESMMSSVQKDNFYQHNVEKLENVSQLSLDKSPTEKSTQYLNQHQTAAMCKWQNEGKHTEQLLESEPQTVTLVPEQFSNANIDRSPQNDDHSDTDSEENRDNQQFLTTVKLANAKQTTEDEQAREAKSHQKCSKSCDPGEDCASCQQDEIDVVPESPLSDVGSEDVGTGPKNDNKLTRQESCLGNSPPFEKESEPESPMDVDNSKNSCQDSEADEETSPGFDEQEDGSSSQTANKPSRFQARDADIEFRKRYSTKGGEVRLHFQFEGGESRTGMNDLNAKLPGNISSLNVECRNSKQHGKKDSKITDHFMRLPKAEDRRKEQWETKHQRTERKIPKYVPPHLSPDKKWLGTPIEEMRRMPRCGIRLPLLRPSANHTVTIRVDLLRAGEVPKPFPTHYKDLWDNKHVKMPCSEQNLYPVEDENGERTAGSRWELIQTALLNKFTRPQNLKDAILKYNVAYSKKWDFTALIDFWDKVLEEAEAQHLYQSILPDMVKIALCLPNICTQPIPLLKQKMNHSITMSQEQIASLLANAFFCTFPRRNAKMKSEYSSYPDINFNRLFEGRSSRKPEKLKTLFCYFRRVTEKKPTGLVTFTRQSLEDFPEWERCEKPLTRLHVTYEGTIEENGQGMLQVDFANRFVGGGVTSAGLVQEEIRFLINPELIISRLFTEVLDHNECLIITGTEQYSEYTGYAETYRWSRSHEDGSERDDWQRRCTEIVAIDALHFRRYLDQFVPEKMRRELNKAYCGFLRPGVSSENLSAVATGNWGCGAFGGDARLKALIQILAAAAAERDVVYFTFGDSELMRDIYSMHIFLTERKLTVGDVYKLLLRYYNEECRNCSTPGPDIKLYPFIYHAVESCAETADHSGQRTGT
Chain of UniProt P28072 (P28072 whole entry, looked up): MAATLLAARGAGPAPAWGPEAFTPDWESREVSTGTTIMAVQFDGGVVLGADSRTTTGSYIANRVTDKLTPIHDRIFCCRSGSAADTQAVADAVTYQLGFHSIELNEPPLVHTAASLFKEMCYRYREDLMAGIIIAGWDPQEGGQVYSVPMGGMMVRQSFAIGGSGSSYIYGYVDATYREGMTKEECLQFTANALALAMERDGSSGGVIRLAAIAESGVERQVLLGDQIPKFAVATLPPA
Chain of UniProt Q92871 (Q92871 whole entry, looked up): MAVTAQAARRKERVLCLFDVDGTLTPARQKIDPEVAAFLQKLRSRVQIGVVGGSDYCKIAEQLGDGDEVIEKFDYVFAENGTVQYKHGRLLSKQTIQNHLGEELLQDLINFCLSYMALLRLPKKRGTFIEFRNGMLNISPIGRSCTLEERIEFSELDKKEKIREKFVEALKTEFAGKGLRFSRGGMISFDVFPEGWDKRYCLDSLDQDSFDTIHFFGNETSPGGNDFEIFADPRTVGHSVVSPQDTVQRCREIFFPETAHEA
Chain of UniProt Q96A00 (Q96A00 whole entry, looked up): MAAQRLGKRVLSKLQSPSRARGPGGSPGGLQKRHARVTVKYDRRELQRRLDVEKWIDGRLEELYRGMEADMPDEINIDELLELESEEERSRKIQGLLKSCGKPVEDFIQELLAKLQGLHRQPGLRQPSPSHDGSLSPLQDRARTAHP
Chain of UniProt Q13362 (Q13362 whole entry, looked up): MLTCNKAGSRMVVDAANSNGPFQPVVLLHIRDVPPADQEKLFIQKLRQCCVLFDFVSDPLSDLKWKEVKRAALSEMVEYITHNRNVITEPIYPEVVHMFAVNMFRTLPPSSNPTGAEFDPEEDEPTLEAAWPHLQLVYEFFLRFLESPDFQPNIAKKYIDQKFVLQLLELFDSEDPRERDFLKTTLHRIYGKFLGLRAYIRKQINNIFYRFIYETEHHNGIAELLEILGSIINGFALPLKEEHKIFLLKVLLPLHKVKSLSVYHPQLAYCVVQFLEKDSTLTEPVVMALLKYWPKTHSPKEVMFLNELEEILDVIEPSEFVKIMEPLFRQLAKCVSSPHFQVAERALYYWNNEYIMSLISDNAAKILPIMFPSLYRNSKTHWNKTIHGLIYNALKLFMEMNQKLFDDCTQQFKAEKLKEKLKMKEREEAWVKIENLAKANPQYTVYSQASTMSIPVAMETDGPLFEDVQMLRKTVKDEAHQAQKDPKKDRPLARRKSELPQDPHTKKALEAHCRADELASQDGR
Chain of UniProt Q8NAV1 (Q8NAV1 whole entry, looked up): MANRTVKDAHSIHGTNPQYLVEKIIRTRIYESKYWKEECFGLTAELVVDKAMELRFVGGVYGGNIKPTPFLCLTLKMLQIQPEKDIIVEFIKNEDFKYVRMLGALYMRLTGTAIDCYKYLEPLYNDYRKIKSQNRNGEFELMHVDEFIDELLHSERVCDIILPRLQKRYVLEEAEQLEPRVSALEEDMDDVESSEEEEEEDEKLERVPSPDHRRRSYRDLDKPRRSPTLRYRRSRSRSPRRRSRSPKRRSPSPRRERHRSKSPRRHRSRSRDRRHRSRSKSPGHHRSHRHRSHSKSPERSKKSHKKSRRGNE

Row | Target | log2 fold change [1] | log2 fold change (volasertib) | log2 fold change [2] | log2 fold change (epoxomicin) | log2 fold change [3] | log2 fold change [4] | log2 fold change [5] | log2 fold change (rosiglitazone) | log2 fold change [6] | log2 fold change [7] | log2 fold change (saracatinib) | log2 fold change (sotrastaurin) | log2 fold change (alvocidib) | log2 fold change (Tubastatin A) | log2 fold change [8] | log2 fold change (defactinib) | log2 fold change (rucaparib) | log2 fold change [9] | log2 fold change (encorafenib) | log2 fold change [10]
1 | PPP2R5C isoform 5 (UniProt Q13362) | -0.12 | -0.429 (active) | 0.019 | 0.06 | -0.086 | -0.009 | -0.023 | 0.021 | -0.027 | -0.203 | 0.007 | -0.018 | -0.045 | 0.014 | -0.02 | -0.044 | -0.019 | 0.023 | 0.126 | -0.042
2 | PTRHD1 (UniProt Q6GMV3) | 0.106 | 0.037 | -0.028 | 0.415 (active) | 0.064 | 0.086 | -0.056 | 0.048 | 0.019 | 0.078 | -0.057 | 0.061 | -0.062 | 0.052 | 0.025 | 0 | -0.015 | -0.022 | -0.064 | 0.003
3 | PARG (UniProt Q86W56) | 0.036 | -0.025 | 0.059 | 0.004 | -0.126 | -0.016 | 0.09 | 0.059 | 0.005 | -0.126 | 0.003 | -0.102 | -0.19 | 0.051 | -0.113 | -0.068 | 0.044 | 0.115 | 0.034 | -0.025
4 | PMM1 (UniProt Q92871) | -0.029 | -0.239 | -0.024 | -0.002 | -0.025 | 0.08 | 0.009 | 0.047 | -0.061 | -0.018 | 0.006 | 0.094 | -0.011 | -0.018 | -0.315 (active) | -0.007 | 0.095 | 0.028 | -0.017 | -0.023
5 | PFDN1 (UniProt O60925) | 0.044 | -0.009 | -0.004 | 0.183 | 0.02 | -0.019 | 0 | 0.003 | -0.119 | 0.113 | -0.074 | -0.014 | -0.035 | 0.022 | -0.001 | -0.066 | -0.095 | 0.093 | 0.008 | -0.078
6 | PIP4K2A (UniProt P48426) | 0.602 (active) | 0.768 (active) | -0.055 | 0.018 | -0.049 | -0.052 | -0.021 | -0.009 | 0.04 | 0.114 | 0.048 | 0.011 | 0.131 | -0.001 | 0.084 | 0.166 | 0.013 | -0.132 | 0.1 | -0.056
7 | PI4K2A (UniProt Q9BTU6) | -0.075 | -0.081 | 0.009 | 0.027 | 0.037 | -0.023 | -0.014 | 0.055 | 0.009 | -0.146 | 0.058 | 0.041 | 0.013 | -0.008 | -0.024 | -0.014 | -0.027 | -0.11 | 0.057 | 0.02
8 | PSMB6 (UniProt P28072) | 0.029 | 0.195 | -0.055 | -0.241 (active) | 0.013 | 0.259 | -0.019 | -0.027 | 0.053 | 0.03 | -0.027 | -0.017 | 0.115 | 0.019 | -0.022 | 0.089 | -0.043 | 0.011 | 0.03 | 0.017
9 | PISD (UniProt Q9UG56) | -0.136 | -0.117 | -0.017 | -0.002 | -0.029 | -0.076 | -0.113 | 0.027 | -0.036 | -0.192 | -0.095 | 0.061 | 0 | 0.019 | 0.026 | -0.054 | 0.06 | 0.252 (active) | 0.063 | 0.028
10 | PKN1 isoform 2 (UniProt Q16512) | 0.005 | -0.105 | 0.084 | 0.014 | -0.185 | -0.038 | 0.009 | 0.06 | -0.021 | -0.772 (active) | -0.018 | -0.645 (active) | -0.048 | 0.026 | -0.088 | -0.121 | 0.022 | 0.026 | 0.024 | -0.014
11 | PCYT1B (UniProt Q9Y5K3) | -0.105 | -0.315 (active) | 0.08 | 0.001 | -0.033 | 0 | 0.012 | 0.041 | -0.007 | 0.035 | 0.133 | -0.13 | -0.236 | -0.028 | -0.028 | -0.162 | -0.139 | -0.036 | 0.04 | -0.029
12 | PDE4DIP isoform 4 (UniProt Q5VU43) | 0.013 | 0.005 | -0.071 | -0.012 | -0.004 | -0.009 | -0.035 | 0.003 | -0.046 | 0.006 | -0.028 | -0.064 | 0.017 | 0.064 | -0.065 | 0.021 | -0.057 | 0.007 | -0.015 | 0.035
13 | PRIM2 (UniProt P49643) | -0.119 | -0.285 (active) | 0.147 | 0.02 | -0.041 | -0.07 | 0.076 | 0.065 | 0.013 | -0.131 | -0.013 | -0.192 | -0.132 | 0.024 | 0.009 | -0.127 | 0.001 | 0.018 | 0.052 | -0.055
14 | PRPF38A (UniProt Q8NAV1) | -0.029 | -0.016 | 0 | 0.048 | -0.011 | 0.031 | 0.051 | 0.031 | -0.037 | -0.081 | 0.019 | 0.016 | -0.024 | -0.024 | 0.052 | -0.036 | 0.121 | -0.035 | -0.034 | -0.008
15 | PMPCA (UniProt Q10713) | 0.018 | 0.158 | 0.021 | 0.029 | 0.016 | -0.095 | 0.013 | 0.024 | -0.124 | 0.138 | -0.026 | -0.007 | -0.101 | -0.007 | 0.007 | -0.086 | -0.022 | 0.052 | -0.027 | -0.022
16 | PPP1R14A (UniProt Q96A00) | 0.002 | 0.051 | 0 | 0.058 | -0.023 | -0.067 | -0.04 | 0.016 | -0.027 | -0.091 | -0.048 | -0.027 | 0.025 | 0 | -0.021 | -0.012 | -0.023 | -0.015 | -0.025 | -0.004
